Read-out in test [1]: Monokine induced gamma interferon (MIG), CXCL9 (gene 4283)
The experiment in a line: BSK_3C_MIG: BioMAP Diversity Plus: 3C Assay for Monokine induced gamma interferon (MIG) Biomarker Activity (AID 2283021).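 As to AC50: MIG protein level measured by immunoassay in the treated endothelial cultures.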 The following applies: primary human endothelial cells (HUVEC); actives raise or lower the signal. In short, it runs like this: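 ELISA-measured MIG in dosed HUVEC 3C cultures at 24 h, analysed by bidirectional fitting with DMSO defining baseline activity.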

For test [2], the target named is human Vitamin D Receptor (VDR), VDR (gene 7421) (UniProt P11473). The experiment in a line: ATG_VDR_TRANS: Attagene TRANS-FACTORIAL HepG2 Assay for human Vitamin D Receptor (VDR) (AID 2283022; active = hit-call score of the fitted dose curve at least 0.9, where 1 is the maximum). In a few lines: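 Multiplexed TRANS reporter in HepG2; 24 h treatment; reporter mRNA by RT-PCR plus capillary electrophoresis; upregulation scored relative to DMSO.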
Test [3] is described as follows: BSK_3C_SRB: Viability Assessment in the BioMAP Diversity Plus: 3C Assay (AID 2283023).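 Also: fitted both ways against DMSO so a hit may be signal rise or drop.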 The note with it: primary human endothelial cells (HUVEC). In short, it runs like this: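 Overt cytotoxicity is gauged in parallel confluent HUVEC cultures by SRB total-protein staining at the time of biomarker measurement, 24 h after dosing. Gain or loss of signal is fitted versus DMSO.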

Read-out in test [4]: Matrix Metallopeptidase 1 (MMP1), MMP1 (gene 4312)
The experiment in a line: BSK_BE3C_MMP1: BioMAP Diversity Plus: BE3C Assay for Matrix Metallopeptidase 1 (MMP1) Biomarker Activity (AID 2283024). The note with it: primary human bronchial epithelial cells; actives raise or lower the signal. In short, it runs like this:
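In this multiplexed primary-cell system, human bronchial epithelium received chemicals for 24 h before an ELISA for MMP1. Values reflect bidirectional fits normalised to the DMSO baseline.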

A short description of test [5]: BSK_3C_Vis: BioMAP Diversity Plus: 3C Assay for Morphology Visualization (AID 2283025).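 Also: fitted both ways so gain or loss versus DMSO counts.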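 As to AC50: light microscopy image of cell morphology used as background control.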 The note with it: primary human endothelial cells (HUVEC). In a few lines: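 Light-microscopy morphology readout, 24 h exposure, human primary umbilical vein endothelium; analysed relative to DMSO with bidirectional fitting.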
Read-out in test [6]: Pselectin, SELP (gene 6403)
The experiment in a line: BSK_4H_Pselectin: BioMAP Diversity Plus: 4H Assay for Pselectin Biomarker Activity (AID 2283026). The following applies: primary human endothelial cells (HUVEC); actives raise or lower the signal. In short, it runs like this:
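Bidirectional fits against DMSO gave the endpoint. Cells: primary human umbilical vein endothelium, chemical-treated for 24 h before ELISA detection of P-selectin.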

The nature of test [7]: BSK_4H_SRB: Viability Assessment in the BioMAP Diversity Plus: 4H Assay (AID 2283027).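 Also: cells exposed to compound for 24 h before staining.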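 As to AC50: curves fitted both ways versus DMSO so AC50 may be loss or gain.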 The following applies: primary human endothelial cells (HUVEC). In a few lines: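 Cytotoxicity read-out in primary human endothelial cells: after 24 h compound exposure, cells were TCA-fixed (10%), stained with 0.1% SRB and absorbance taken at 560 nm. Values fitted in both directions relative to DMSO.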

Test [8] in a line: BSK_BE3C_SRB: Viability Assessment in the BioMAP Diversity Plus: BE3C Assay (AID 2283028).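 Also: measured 24 h after chemical dosing.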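 As to AC50: fitted both ways so AC50 may mark signal gain or loss versus DMSO.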 The note with it: primary human bronchial epithelial cells. In a few lines:
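SRB total-protein staining (0.1%, after TCA fixation) of chemically dosed human bronchial epithelial primary cells at 24 h; DMSO serves as the negative control for bidirectional curve fitting.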

Read-out in test [9]: Thrombomodulin, THBD (gene 7056)
The experiment in a line: BSK_3C_Thrombomodulin: BioMAP Diversity Plus: 3C Assay for Thrombomodulin Biomarker Activity (AID 2283029). The note with it: primary human endothelial cells (HUVEC); actives raise or lower the signal. In a few lines: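 In a multiplexed primary-cell system, human umbilical vein endothelium received chemical and was assayed 24 h later for thrombomodulin by ELISA. Parallel cultures were SRB-stained (0.1% SRB after 10% TCA fixation, read at 560 nm) to flag cytotoxicity.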

Read-out in test [10]: Urokinase-type plasminogen activator receptor (uPAR), PLAUR (gene 5329)
The experiment in a line: BSK_4H_uPAR: BioMAP Diversity Plus: 4H Assay for Urokinase-type plasminogen activator receptor (uPAR) Biomarker Activity (AID 2283030). The following applies: primary human endothelial cells (HUVEC); actives raise or lower the signal. In short, it runs like this:
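Endpoint derived via bidirectional curve fitting against DMSO baseline; readout was ELISA detection of uPAR on umbilical vein endothelial cells at 24 h post-treatment, with SRB-stained parallel cultures assessing cytotoxicity.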

The structures appear in SMILES notation. Results filed as inconclusive are left out. The source made the active and inactive calls. The calls were made as follows, unless noted: active = hit-call score of the fitted dose curve at least 0.9, where 1 is the maximum; inactive = score below 0.9.

Chain of human Vitamin D Receptor (VDR), VDR (gene 7421) (P11473 whole entry, looked up): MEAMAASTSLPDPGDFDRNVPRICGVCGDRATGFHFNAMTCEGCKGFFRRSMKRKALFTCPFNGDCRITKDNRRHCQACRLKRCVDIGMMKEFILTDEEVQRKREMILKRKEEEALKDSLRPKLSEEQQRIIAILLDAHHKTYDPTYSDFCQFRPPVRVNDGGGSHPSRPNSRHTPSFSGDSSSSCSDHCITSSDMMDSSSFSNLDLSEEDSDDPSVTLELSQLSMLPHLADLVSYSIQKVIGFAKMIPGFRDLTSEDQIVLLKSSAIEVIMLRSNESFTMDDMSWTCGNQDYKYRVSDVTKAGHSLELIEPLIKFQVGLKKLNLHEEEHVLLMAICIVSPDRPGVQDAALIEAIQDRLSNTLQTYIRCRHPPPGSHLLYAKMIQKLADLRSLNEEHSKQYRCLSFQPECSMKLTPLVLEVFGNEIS

The term AC50 denotes the midpoint of the concentration-response curve, whichever way the signal moves. In the case of `CCCSP(=O)(OCC)Oc1ccc(Br)cc1Cl` (stereo not given), the result in [1], in test [2], in test [4], in [5], in [9] and in [10] was inactive. Further, the AC50 in [3] was 22.6 µM (active); in test [6] it was 32.3 µM (active); in [7] it was 22.8 µM (active); in [8], 15.4 µM (active).
With `COP(=O)(NC(C)=O)SC` (stereo not given), the result in test [1], in test [2], in test [4], in test [5], in test [6] and in test [7] was inactive. Further, the outcome in [8], in test [9] and in test [10] was inactive. Moreover, the AC50 in test [3] was 5.17 µM (active).
For `CCCSP(=O)(OCC)SCCC`, the outcome in test [1], in test [2], in [3], in test [4], in test [5] and in test [6] was inactive. Further, the result in [7], in [8], in test [9] and in test [10] was inactive.
On to `CC(=NC#N)N(C)Cc1ccc(Cl)nc1`, for which the outcome in test [1], in test [2], in test [3], in test [4], in test [5] and in test [6] was inactive. In addition, the result in test [8], in test [9] and in test [10] was inactive. Further, in test [7], the AC50 is 7.17 µM (active).
For the molecule `CC1=NNC(=O)N(/N=C/c2cccnc2)C1`, the result in test [1], in test [2], in test [3], in test [4], in test [5] and in test [6] was inactive. The outcome in test [7], in [8], in test [9] and in test [10] was inactive.
As for `C[Si](Cn1cncn1)(c1ccc(F)cc1)c1ccc(F)cc1`, the result in [1], in test [2], in test [4], in test [6], in [7] and in test [8] was inactive. In addition, the result in test [9] and in test [10] was inactive. In addition, the results for the AC50 in test [3] and in [5] were 17.9 µM (active) and 39 µM (active), respectively.
Take `Cc1nn(-c2cc(NS(C)(=O)=O)c(Cl)cc2Cl)c(=O)n1C(F)F`: the result in [1], in test [2], in test [3], in test [4], in [5] and in test [6] was inactive. Also, the outcome in test [7], in test [8], in test [9] and in test [10] was inactive.
Consider `COc1ccc(C(=CC(=O)N2CCOCC2)c2ccc(Cl)cc2)cc1OC`, for which the outcome in test [1], in test [2], in test [3], in test [4], in [5] and in test [6] was inactive. For the same molecule, the result in test [7], in test [8] and in [10] was inactive. Besides, the AC50 in test [9] is 3.36 µM (active).
As to `Cc1cc(C2CC2)nc(Nc2ccccc2)n1`, the outcome in test [1], in [2], in test [4], in [6], in [7] and in test [8] was inactive. Also, the outcome in [10] was inactive. Further, the results for the AC50 in [3], in test [5] and in [9] were 24.8 µM (active), 37.5 µM (active) and 33.7 µM (active), respectively.
Turning to `CC1(C(=O)Nc2ccc(O)c(Cl)c2Cl)CCCCC1`, the result in test [1], in test [2], in [3], in test [4], in test [5] and in test [6] was inactive. For the same molecule, the outcome in test [7], in test [9] and in test [10] was inactive. For the same molecule, the AC50 in test [8] is 17.8 µM (active).
`CCOP(=O)(SC(C)CC)N1CCSC1=O` (stereo not given): the outcome in [1], in test [2], in test [3], in [4], in test [5] and in test [6] was inactive. In addition, the outcome in [7], in test [8], in test [9] and in [10] was inactive.
Turning to `COP(=O)(OC)SCn1c(=O)oc2cc(Cl)cnc21`, the outcome in test [1], in [2], in [4], in [7], in [8] and in [9] was inactive. In addition, the outcome in test [10] was inactive. The AC50 in [3] was 20 µM (active); in [5], 39 µM (active); in test [6], 17.5 µM (active).
Consider `CCc1cnc(C2=NC(C)(C(C)C)C(=O)N2)c(C(=O)O)c1` (stereo not given), for which the outcome in [1], in test [2], in test [3], in test [4], in [5] and in test [6] was inactive. Moreover, the outcome in test [7], in test [8], in [9] and in test [10] was inactive.
Regarding `CC[C@H](C)[C@H]1O[C@]2(C=C[C@@H]1C)C[C@@H]1C[C@@H](C/C=C(\C)[C@@H](O[C@H]3C[C@H](OC)[C@@H](O[C@H]4C[C@H](OC)[C@@H](NC)[C@H](C)O4)[C@H](C)O3)[C@@H](C)/C=C/C=C3\CO[C@@H]4[C@H](O)C(C)=C[C@@H](C(=O)O1)[C@]34O)O2`, the AC50 in test [1] is 9.14 µM (active); in [3], 2.43 µM (active); in [4], 11.9 µM (active); in [5], 1.61 µM (active); in test [6] it was 1.77 µM (active); in test [7] it was 5.17 µM (active). For the same molecule, the AC50 in test [8] was 2.87 µM (active); in [9], 1.88 µM (active); in test [10] it was 1.73 µM (active). Besides, the molecule was classed as inactive in [2].
With `COP(=O)(OC)C(O)C(Cl)(Cl)Cl` (stereo not given), the result in test [1], in [2], in [3], in test [4], in [6] and in test [7] was inactive. Moreover, the result in [8], in test [9] and in test [10] was inactive. For the same molecule, in test [5], the AC50 was 9.8 µM (active).
With `Nc1c(Cl)cc([N+](=O)[O-])cc1Cl`, the outcome in test [1], in test [2], in test [3], in [4], in test [5] and in test [6] was inactive. For the same molecule, the outcome in test [7], in test [8], in test [9] and in test [10] was inactive.
For the molecule `CCCCSP(=O)(SCCCC)SCCCC`, the outcome in test [1], in test [2], in [4], in test [6] and in [10] was inactive. Moreover, the AC50 was 27.9 µM (active) in test [3]; 13.7 µM (active) in test [5]; 20 µM (active) in test [7]; 14.7 µM (active) in test [8]; 5.35 µM (active) in [9].
